# IL1B secr inh: qHTS for Inhibitors of Inflammasome Signaling: IL-1-beta AlphaLISA Primary Screen; AID 743279, 2014; activity change, % at 57.5 µM; actives 4.7% (n = 360,000); THP-1 LPS/ATP IL-1B secretion, AlphaLISA, 16 h; stronger effect = lower value; in the data active = activity change below about -50%; inconclusive = mostly about -30% to -49%; note: % is set by controls: 0 for no effect and ±100 for the full control effect
#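 Secreted IL-1B measured by AlphaLISA bead assay after 16 h compound exposure of THP-1 cells; compounds (final up to 57.5 uM) added 1 h before LPS (250 ng/mL) and ATP (1.25 mM) stimulation; lower signal means less secretion.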
# TDP1 cell noCPT: qHTS for Inhibitors of human tyrosyl-DNA phosphodiesterase 1 (TDP1): qHTS in cells in absence of CPT; DT40 Tdp1-/- hTDP1 cells, no CPT, ATP luminescence, 48 h; Potency, µM (highest dose often 46.2 µM), for the others: top-dose activity change, negative = growth inhibition, most hits filed as inhibitors; actives 15% (n = 420,000); note: potency is the fitted concentration of half-maximal effect; % is set by controls: 0 for no effect and ±100 for the full control effect; nearly all actives have a fitted effect of over 55% in size
#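 Camptothecin absent (DMSO only). Human TDP1-complemented DT40 knockout cells, 400 cells/well, 37 °C for minimum 48 hr; ATP measured via CellTiter-Glo, 30 min dark incubation, luminescence.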
# TGFb SMAD3 inh: qHTS for Inhibitors of TGF-b | AID 588855, 2011 | HepG2 CAGA-GFP TGF-b/SMAD3 reporter, GFP fluorescence, 18 h; TGF-beta stimulated, 500 pg/mL final | Potency, µM (titrated, usually from 46.1 µM), for inactives: at the top dose activity, negative = inhibition, actives largely listed as inhibitors | actives 1.2% (n = 410,000); note: potency is the fitted concentration of half-maximal effect; % is set by controls: 0 for no effect and ±100 for the full control effect; nearly all actives have a fitted effect of over 65% in size
#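 HEPG2 CAGA-GFP cells (1000/well, DMEM with 1% FBS) were pre-incubated 2 h at 37 degrees C, given compound by pin tool, then stimulated with TGF-beta at 500 pg/mL final for 18 h before per-cell GFP fluorescence imaging.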
# TDP1 block: qHTS Assay for Inhibitors of Tyrosyl-DNA Phosphodiesterase (TDP1). Tyrosyl-DNA phosphodiesterase 1 (Homo sapiens), Q9NUW8. recombinant TDP1, AlphaScreen DNA substrate cleavage. Potency, µM (series often up to 130 µM), for inactives: at the highest dose activity change, negative = inhibition, usual class: inhibitors. actives 0.28% (n = 350,000). AID 485290, 2010; note: potency is the fitted concentration of half-maximal effect; % is set by controls: 0 for no effect and ±100 for the full control effect; nearly all actives have a fitted effect of over 40% in size
# Target sequence (Q9NUW8 whole entry, looked up): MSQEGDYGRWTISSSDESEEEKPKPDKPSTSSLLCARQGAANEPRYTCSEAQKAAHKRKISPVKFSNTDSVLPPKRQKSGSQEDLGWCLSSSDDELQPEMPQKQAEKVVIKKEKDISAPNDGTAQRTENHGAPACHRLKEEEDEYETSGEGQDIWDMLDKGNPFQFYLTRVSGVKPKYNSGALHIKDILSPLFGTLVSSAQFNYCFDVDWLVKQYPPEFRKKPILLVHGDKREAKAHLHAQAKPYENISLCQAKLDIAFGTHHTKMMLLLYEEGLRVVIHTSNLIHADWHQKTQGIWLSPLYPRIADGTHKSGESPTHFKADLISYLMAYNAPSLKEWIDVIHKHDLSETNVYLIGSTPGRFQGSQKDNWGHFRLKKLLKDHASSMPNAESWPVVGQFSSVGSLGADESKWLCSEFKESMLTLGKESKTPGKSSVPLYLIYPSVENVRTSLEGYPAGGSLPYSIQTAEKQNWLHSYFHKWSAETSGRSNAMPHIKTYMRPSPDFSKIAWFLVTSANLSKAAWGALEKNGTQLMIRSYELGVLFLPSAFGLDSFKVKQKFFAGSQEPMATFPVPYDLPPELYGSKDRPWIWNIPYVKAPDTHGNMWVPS
#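 E. coli-derived human Tdp1, 1 nM final. Cpd preinc 15 min RT; substrate 15 nM final, 5 min RT; AS bead mix 10 ug/ml final, 10 min RT. Signal loss = tyrosine-FITC cleavage. No-enzyme wells = max signal.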
# HepG2 viability: qHTS for Inhibitors of TGF-b: Cytotox Counterscreen; HepG2 CAGA-GFP viability, ATP luminescence, 18 h; Potency, µM (doses to about 46.1 µM), for the others: at the highest dose activity change, negative = cytotoxicity, hits mostly cytotoxic; actives 0.76% (n = 410,000); note: potency is the fitted concentration of half-maximal effect
#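 HepG2 CAGA-GFP cells (1000/well, DMEM with 1% FBS) received compound, then TGF-beta at 500 pg/mL final, and were incubated 18 hours at 37 degrees C. Viability was read by CellTiter-Glo luminescence. Media-only wells were set as complete cell-killing and DMSO as no toxicity.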
# TDP1 cell CPT: qHTS for Inhibitors of human tyrosyl-DNA phosphodiesterase 1 (TDP1): qHTS in cells in presence of CPT; chicken DT40 Tdp1-/-;hTDP1 cells + 20 nM CPT, ATP luminescence, 48 h; Potency, µM (top dose mostly 46.2 µM), for inactives: at the top dose activity change, negative = growth inhibition, actives largely listed as inhibitors; actives 12% (n = 420,000); AID 686979, 2013; note: potency is the fitted concentration of half-maximal effect; % is set by controls: 0 for no effect and ±100 for the full control effect; nearly all actives have a fitted effect of over 55% in size
#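 Chicken DT40 Tdp1-/- cells stably complemented with human TDP1 were seeded at 400 cells/well in medium containing 20 nM camptothecin, exposed to pin-transferred compounds, and grown at 37 °C for at least 48 hr. Viability was read as ATP luminescence.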
# * hit, by the source's call; ? = inconclusive; · = no result shown; [ ] = another dose, or the depositor's remark. An excerpt weighted towards active compounds, which were near 18% of everything screened. Unless noted, calls come from the whole dose curve; as a rule, active = well fitted curve in the direction sought with a large enough effect; inconclusive = small, poorly fitted or top-dose-only effect, or another doubt; inactive = no such curve, though single readings can be large; an effect the other way counts as inactive or inconclusive.
SMILES,IL1B secr inh,TDP1 cell noCPT,TGFb SMAD3 inh,TDP1 block,HepG2 viability,TDP1 cell CPT
COc1ccc(C(=O)NCCc2csc(-c3ccc(Cl)cc3)n2)cc1,·,18µM*,?,4%,-30%,?
COc1ccc(OCc2nn3c(Cn4cnc5ccccc54)nnc3s2)cc1,2,?,?,1%,-27%,21µM*
CC(C)c1ccc(NC(=O)c2ccc(NC(=O)CCS(=O)(=O)c3cccs3)cc2)cc1,·,-24%,-1%,4%,-4%,-4%
CCn1c(CNC(=O)c2ccco2)nnc1SCC(=O)Nc1cc(F)ccc1C,11,3%,0%,4%[0.0935 µM],1%,8%
C=C(Cl)COc1ccc2c(CCC)cc(=O)oc2c1,-12,?,?,89µM*,0%,?
COc1ccc(C(=O)OCC(=O)NC2CC2)cc1[N+](=O)[O-],-12,23%,19%,0%,0%,-8%
Cc1cc(/C=C2\SC(=O)N(C)C2=O)c(C)n1-c1ccc(S(N)(=O)=O)cc1,12,9.2µM*,9%,·,-18%,18µM*
Cc1ccc(-c2noc(CN(C(=O)c3cccs3)C(C)C)n2)cc1,-78*,?,-27%,-2%,-4%,?
COc1cc(OC)c(NC(=O)c2noc3c2CSc2ccccc2-3)cc1Cl,·,-14%,-3%,0%,-16%,-7%
CN(C)c1ccc(CNC(=O)c2ccc3c(c2)N(C)C(=O)C2CCCCN32)cc1 (configuration not stated),·,?,3%,5%,-31%,18µM*
O=C(N1CCCCC1)N1CCN(S(=O)(=O)c2ccccc2)CC1,0,10%,2%,-3%,26%,-19%
CCCCn1nnnc1C(c1ccc(OC)cc1)N1CCN(C/C=C/c2ccccc2)CC1 (configuration not stated),?,18µM*,?,·,-35%,?
COc1ccc(Cn2c(CCC(=O)Nc3cccc(OC)c3)nc3cccnc32)cc1,·,-3%,22%,-2%,-18%,-17%
Cc1ccc(SC[C@H](C)CN2CCC(NC(=O)OCc3ccccc3)CCC2=O)cc1 (some centres not stated),-2,?,·,·,·,?
Cc1ccc(-n2c(-c3ccccc3)nsc2=NC#N)cc1,·,?,0%,·,1%,13µM*
CC(=O)c1ccc(OCc2cc(C(=O)N3CCC(c4ccncc4)CC3)no2)cc1,-12,5.8µM*,-52%,6%,-39%,12µM*
CCOc1ccc(NC(=O)CN(C)C(=O)Cc2c[nH]c3ccccc23)cc1OCC,4,-13%,3%,-4%[0.505 µM],-17%,-1%
O=C(Nc1ccc(Cl)cc1)Nc1ccc(Br)cn1,-14,18µM*,-1%,·,-3%,18µM*
O=C(CSc1nc2c([nH]c3ccccc32)c(=O)n1-c1ccccc1)Nc1ccc2c(c1)OCCO2,·,?,0%,9%,-5%,?
Cc1ccc(-c2nc3scc(CCNS(=O)(=O)c4ccc(Oc5ccccc5)cc4)n3n2)cc1,·,?,?,8%,-57%,?
Cc1ccc(C)c(COC(=O)c2cc([N+](=O)[O-])ccc2N2CCOCC2)c1,31,?,-3%,0%,-18%,?
COc1cc(NC(=O)c2ccc(-c3nc(COc4ccccc4)c(C)o3)cc2)cc(OC)c1,·,10µM*,?,-3%,-19%,9.2µM*
NC(=S)NCCCC(N)C(=O)O (configuration not stated),·,·,·,-6%[56.1 µM],·,·
CC(C)C[C@@H](CC(=O)N[C@@H](CCC(=O)O)CC(=O)O)NC(=O)[C@@H]1CCCC[C@H]1NC(=O)C[C@H](CCCN)NC(=O)C[C@H](CO)NC(=O)[C@@H]1CNCC[C@H]1N,·,·,·,3%,·,·
COc1ccc(NC(=O)c2cc(-c3cc(Cl)ccc3C)n[nH]2)cc1OC,-52*,?,6%,·,-21%,?
SMILES,IL1B secr inh,TDP1 cell noCPT,TGFb SMAD3 inh,TDP1 block,HepG2 viability,TDP1 cell CPT
COC(=O)c1cc2c(n1S(=O)(=O)c1ccc(C)cc1)C(=O)C(=O)c1[nH]cc(C(=O)OCc3ccccc3)c1-2,-85*,1.6µM*,?,·,0.71µM*,0.82µM*
Cc1ccc(-c2csc(=Nc3ccc(F)cc3)n2Cc2ccc3c(c2)OCO3)cc1C,·,15µM*,-13%,1%,-8%,18µM*
CN(CC(=O)Nc1ccc(Cl)c(C(F)(F)F)c1)C(=O)/C=C/c1cccs1,-7,23µM*,?,2%,-23%,?
CCSc1nnc(NC(=O)c2cc(C)nc3ccccc23)s1,27,-15%,7%,5%,-16%,-12%
CCN(CC)C(=O)c1ccc(COc2ccc(Cl)c(C)c2)o1,-11,13µM*,4%,·,-17%,16µM*
COC(=O)C1C(=O)c2c([nH]c(C(=O)OC3CCCCC3)c2C)CC1C (configuration not stated),?,?,2%,3%,-25%,?
CC1CCN(C(=O)C(C)OC(=O)CSc2ccc([N+](=O)[O-])cc2)CC1 (configuration not stated),-7,?,22%,4%,-17%,?
COC(=O)Cn1c(=NC(=O)c2cccc(OC)c2)sc2cc(OC)ccc21,-6,23µM*,2%,·,-14%,-74%
NC(CSC(c1ccccc1)(c1ccccc1)c1ccc2c(c1)OCO2)C(=O)O (configuration not stated),18,7.3µM*,0%,·,-27%,?
CCn1ccc(-c2ccccc2)c(C#N)c1=O,-3,3%,9%,-6%,-1%,1%
Fc1ccc(N2CCN(c3nc4ccccc4c4nc(-c5ccccc5)nn34)CC2)cc1,·,-6%,2%,-2%,7%,?
